Screening results deposited in PubChem BioAssay by National Center for Advancing Translational Sciences (NCATS).
The list is not random: actives were taken first. Their share in the collection is about 2.2%.
Nrf2 ARE act: qHTS of Nrf2 Activators | 410,000 compounds, 0.31% hits | Potency, µM (titrated, usually from 46.1 µM), inactives show at the highest dose activation, hits mostly activators | AID 624171, 2012 | AREc32 ARE-luciferase reporter (MCF7-derived line), luminescence, 24 h; note: potency is the fitted concentration of half-maximal effect; % of control where 0% means no effect; nearly all actives have a fitted effect of over 65% in size
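Each well held 1000 AREc32 cells, which were incubated with compound for 24 hr at 37 deg C after overnight attachment, and ARE reporter activity was quantified by firefly luciferase luminescence.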
Nrf2 inh: Nrf2 qHTS screen for inhibitors; A549 ARE-Fluc reporter, luciferase luminescence, 18-24 h; Potency, µM (series often up to 46 µM), inactives show at the highest dose activity change, negative = inhibition, hits mostly inhibitors; 360,000 compounds, 2.1% hits; note: potency is the fitted concentration of half-maximal effect; % is set by controls: 0 for no effect and ±100 for the full control effect; nearly all actives have a fitted effect of over 60% in size
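A549 ARE_Fluc cells, 5000/well, 5% FBS OPTI-MEM; compounds in dose-response, 18-24 h at 37 °C/5% CO2; CellTiter-Fluor viability read (Ex 405/Em 525), then BugLite luciferase luminescence = Nrf2 activity.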
miR-21 reporter: qHTS Assay for Modulators of miRNAs and/orActivators of miR-21 | HeLa miR-21 FLuc reporter, luciferase, 48 h | Potency, µM (top dose mostly 38.3 µM), for inactives: at the highest dose activity change, positive = activation, most hits filed as activators | 340,000 tested, under 10 active;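 note: % of control where 0% means no effect; miR-21 action dims this reporter so a rising signal means less miR-21 action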
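HeLa cells stably expressing CMV-driven firefly luciferase with a downstream miR-21 binding sequence, endogenously expressing miR-21, were treated with titrations (up to about 40uM final) for 48 hours at 37 degree Celsius. Luciferase luminescence was read after lysis.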
A549 tox: Nrf2 qHTS screen for inhibitors: counterscreen for cytotoxicity | Potency, µM (top dose mostly 46 µM), for inactives: at the highest dose activity change, negative = cytotoxicity, hits mostly inhibitors | AID 504648, 2011 | 390,000 compounds, 0.16% hits | A549 ARE-Fluc cells, CellTiter-Fluor viability, 18-24 h; note: potency is the fitted concentration of half-maximal effect; % is set by controls: 0 for no effect and ±100 for the full control effect
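A549 ARE_Fluc cells in 5% FBS OPTI-MEM were exposed to compounds in concentration-response for 18-24 h at 37 deg C. Viability was read by CellTiter-Fluor fluorescence (Ex 405/Em 525) after 30 min, before the luciferase read.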
PI4K2A inh: qHTS for small molecular inhibitors of PI4K2A. Phosphatidylinositol 4-kinase type 2-alpha (Homo sapiens), Q9BTU6. purified PI4K2A, ADP-Glo luminescence, 1 h; active compounds read low. activity change, negative = inhibition, % at 76.9 µM. 420,000 compounds, 0.13% hits; in the data active = activity change below about -50%; inconclusive = mostly about -30% to -49%;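 note: -100% = wells without enzyme as full effect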
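ADP-Glo luminescence measured ADP generated by PI4K2A enzyme (4 ug/mL before mixing) with 1.2 mM PI substrate (pre-mix) and 300 microM ATP (pre-mix). Tris pH7.5 buffer with MgCl2, Triton X-100; 1 h reaction at ambient temperature.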
GALK inhibitor: qHTS Assay for Inhibitors of Human Galactokinase (GALK); 270,000 compounds, 0.007% hits; Potency, µM (titrated, usually from 57.5 µM), without a hit: at the highest dose activity change, negative = inhibition, most hits filed as inhibitors; Purified GALK, Kinase-Glo residual ATP luminescence; note: potency is the fitted concentration of half-maximal effect; % is set by controls: 0 for no effect and ±100 for the full control effect
Target sequence (P51570 whole entry, looked up): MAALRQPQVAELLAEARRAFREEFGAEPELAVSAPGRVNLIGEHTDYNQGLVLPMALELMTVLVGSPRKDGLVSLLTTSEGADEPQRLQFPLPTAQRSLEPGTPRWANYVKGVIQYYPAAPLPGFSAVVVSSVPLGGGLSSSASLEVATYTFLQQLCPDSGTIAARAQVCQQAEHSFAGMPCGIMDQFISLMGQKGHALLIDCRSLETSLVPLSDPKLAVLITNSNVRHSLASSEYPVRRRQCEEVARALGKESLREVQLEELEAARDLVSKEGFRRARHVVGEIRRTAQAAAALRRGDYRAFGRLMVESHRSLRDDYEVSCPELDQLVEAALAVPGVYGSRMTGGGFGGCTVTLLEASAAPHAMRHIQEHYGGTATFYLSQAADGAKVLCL
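Kinase-Glo Plus luminescence measured ATP left after a 1 h room-temperature reaction. The reaction used 5 nM GALK, 100 uM galactose and 35 uM ATP at pH 8.0 (20 mM HEPES, 5 mM MgCl2, 60 mM NaCl, 1 mM DTT, 0.01% BSA).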
* hit, by the source's call; i = inactive; u = inconclusive; x = no result shown; [ ] = dose if it differs, or a comment. Unless noted, calls come from the whole dose curve; as a rule, active = well fitted curve in the direction sought with a large enough effect; inconclusive = small, poorly fitted or top-dose-only effect, or another doubt; inactive = no such curve, though single readings can be large; an effect the other way counts as inactive or inconclusive.

SMILES | Nrf2 ARE act | Nrf2 inh | miR-21 reporter | A549 tox | PI4K2A inh | GALK inhibitor
COC(=O)C1=C(c2ccccc2OCc2ccccc2)C[C@@H]2CC[C@H]1N2C(=O)NCc1cccc(C(F)(F)F)c1 | -1.0% | 16.4µM* | x | -16.2% | -2.0 | x
COC(=O)C1=C(c2ccc(OC(F)(F)F)cc2)C[C@@H]2CC[C@H]1N2C(=O)N1CCCC1 | 0.3% | u | x | -1.3% | 2.7 | x
COC(=O)C1=C(c2ccc(F)cc2OCc2ccccc2)C[C@@H]2CC[C@H]1N2C(=O)NCc1ccc(C(F)(F)F)cc1 | 4.7% | 18.4µM* | x | -9.2% | -4.1 | x
CC(=O)OCC1=C(C(=O)O)N2C(=O)[C@@H](N)[C@H]2SC1 | x | x | x | x | i | x
CC(C)=CCN1CC[C@@]2(C)c3cc(O)ccc3C[C@@H]1[C@@H]2C | x | x | x | x | i | x
COC(=O)C1=C(c2cc3ccccc3s2)C[C@@H]2CC[C@H]1N2C(=O)NCC1CC1 | 0.8% | 18.4µM* | x | -14.6% | 4.4 | x
CCOc1ccc(CCNC(=O)c2ccc(-n3c(C)cc4c3CCCC4)cc2)cc1OCC | u | 0.0% | 24.7% | -1.7% | -9.2 | x
CCCn1cc(S(=O)(=O)c2ccc(OC)cc2)c(=O)c2cc(F)c(N3CCCCCC3)cc21 | 0.2% | u | -24.3% | -15.5% | -2.0 | x
C[C@@H]1O[C@@H](O[C@H]2C[C@@H](O)[C@]3(CO)[C@H]4[C@H](O)C[C@]5(C)[C@@H](C6=CC(=O)OC6)CC[C@]5(O)[C@@H]4CC[C@]3(O)C2)[C@H](O)[C@H](O)[C@H]1O | -2.5% | 0.0058µM* | u | u | 5.5 | -1.7%
COC(=O)C1=C(c2ccc(F)cc2OCc2ccccc2)C[C@@H]2CC[C@H]1N2C(=O)NCc1ccccc1OC | 5.7% | u | x | -15.2% | 1.4 | x
COC(=O)C1=C(c2cc3ccccc3s2)C[C@@H]2CC[C@H]1N2C(=O)NC1CC1 | 0.1% | u | x | 0.1% | 0.3 | x
COC(=O)C1=C(c2ccc(F)cc2OCc2ccccc2)C[C@@H]2CC[C@H]1N2C(=O)NCc1ccc2c(c1)OCO2 | 0.5% | 18.4µM* | x | -16.8% | 0.3 | x
COc1ccc(C(=O)Nc2nnc(S(=O)(=O)N(CC(C)C)c3ccc(C)cc3)s2)cc1OC | 0.8% | 113.1% | -57.6% | 13.1% | 0.6 | x
COC1=CC(=O)[C@]2(C=C1OC)OC[C@@H]1Oc3c(ccc4c3C=CC(C)(C)O4)C(=O)[C@@H]12 | 5.7% | 0.651µM* | x | -10.0% | -0.4 | x
CN1C2CCC1/C(=C/c1ccccn1)C(=O)/C2=C\c1ccccn1 | -2.6% | 5.8µM* | u | 7.31µM* | -5.6 | 2.0%
CN(C)CCc1c[nH]c2ccccc12 | x | x | x | x | i | x
COc1ccc(Nc2cc(C)c3cc(NC(=O)c4ccccc4Cl)ccc3n2)cc1 | 0.1% | 25.9µM* | 29.3% | -7.9% | 3.7 | x
COC(=O)C1=C(c2ccc(F)cc2OCc2ccccc2)C[C@@H]2CC[C@H]1N2C(=O)NCc1ccccc1 | 0.8% | 16.4µM* | x | u | 4.0 | x
COc1ccc2c3c1O[C@H]1[C@@H](O)C=C[C@H]4[C@@H](C2)N(C)CC[C@@]341 | x | x | x | x | i | x
O=C1C(I)=CC(=C(c2cc(I)c(O)c(I)c2)c2ccccc2C(=O)O)C=C1I | x | x | x | x | -2.4 | x
C#C[C@]1(O)C=C[C@H]2[C@@H]3CCC4=CC(=O)CC[C@@H]4[C@H]3CC[C@@]21CC | x | x | x | x | -2.6 | x
COC(=O)C1=C(c2ccc(OC(F)(F)F)cc2)C[C@@H]2CC[C@H]1N2C(=O)N1CCC(C)CC1 | 4.4% | 18.4µM* | x | -7.2% | 1.1 | x
CC(Cc1ccc2c(c1)OCO2)NO (stereo unspecified) | x | x | x | x | i | x
Cn1cnc([N+](=O)[O-])c1Sc1ccc([N+](=O)[O-])cc1 | 17.7% | 9.2µM* | 12.7% | u | -13.2 | 2.0%
COC(=O)C1=C(c2ccc(Cl)c(C(F)(F)F)c2)C[C@@H]2CC[C@H]1N2C(=O)N1CCC(O)(c2ccc(Cl)cc2)CC1 | -0.1% | 23.1µM* | x | u | 0.1 | x
SMILES | Nrf2 ARE act | Nrf2 inh | miR-21 reporter | A549 tox | PI4K2A inh | GALK inhibitor
O=C1Nc2ccccc2/C1=C/c1cnc[nH]1 | 3.8% | 7.31µM* | -10.9% | 6.3% | -2.0 | -3.6%
O=C(N[C@@H]1N=C(c2ccccc2F)c2cccc3c2N(CC3)C1=O)c1cc2ccccc2[nH]1 | x | x | x | x | 0.9 | x
COC(=O)C1=C(c2ccccc2OCc2ccccc2)C[C@@H]2CC[C@H]1N2C(=O)NCc1ccccc1 | 2.2% | u | x | 2.8% | -4.6 | x
COC(=O)C1=C(c2ccc(-c3ccccc3)c(F)c2)C[C@@H]2CC[C@H]1N2C(=O)NCCO | -0.8% | -25.0% | x | -0.1% | 0.7 | x
CCOc1cccc(CC(=O)NCc2ccc3c(c2)CCN3C(=O)c2cccc(C)c2)c1OCC | -0.4% | 20.6µM* | u | -21.7% | -5.5 | x
COC(=O)C1=C(c2cccc(OCc3ccccc3)c2)C[C@@H]2CC[C@H]1N2C(=O)NCc1ccc(F)cc1 | -0.5% | u | x | -7.5% | -1.1 | x
COC(=O)C1=C(c2ccc(OCc3ccccc3)cc2)C[C@@H]2CC[C@H]1N2C(=O)NCCCc1ccccc1 | 0.1% | 14.6µM* | x | -18.5% | -0.6 | x
COc1ccc2c(c1)/C(=C/c1cnc[nH]1)C(=O)N2 | -1.6% | 18.4µM* | 24.0% | u | 1.1 | x
COC(=O)C1=C(c2ccccc2OCc2ccccc2)C[C@@H]2CC[C@H]1N2C(=O)NCc1ccc(Br)cc1 | -0.7% | 20.6µM* | x | -17.0% | -2.0 | x
C[C@]12CCC3C(CCC4=CC(O)CC[C@@]43/C=N/O)C1(O)CCC2C1=CC(=O)OC1 (stereo partly specified) | -3.0% | u | u | -6.4% | 2.7 | -2.1%
CC(Cc1ccccc1)NCCn1cnc2c1c(=O)n(C)c(=O)n2C (stereo unspecified) | x | x | x | x | i | x
COc1ccc(NC(=O)c2cn(CCC#N)nc2-c2ccccc2)cc1 | 0.1% | -18.5% | 3.0% | 3.0% | 2.5 | -5.8%
